Results with a measured potency or affinity are listed apart. Activity calls are given as the source filed them. The rule behind the calls is not given here.
target: UDP-galactopyranose mutase (Mycobacterium tuberculosis (strain ATCC 25618 / H37Rv)) (UniProt P9WIQ1); experiment: Mycobacterium tuberculosis UGM enzyme inhibition, dose response confirmation, purified biochemical assay (AID 540359); settings: plate reader activity; series mostly up to 50 µM; activity change, negative = inhibition: at the top concentration
Sequence (P9WIQ1 whole entry, looked up): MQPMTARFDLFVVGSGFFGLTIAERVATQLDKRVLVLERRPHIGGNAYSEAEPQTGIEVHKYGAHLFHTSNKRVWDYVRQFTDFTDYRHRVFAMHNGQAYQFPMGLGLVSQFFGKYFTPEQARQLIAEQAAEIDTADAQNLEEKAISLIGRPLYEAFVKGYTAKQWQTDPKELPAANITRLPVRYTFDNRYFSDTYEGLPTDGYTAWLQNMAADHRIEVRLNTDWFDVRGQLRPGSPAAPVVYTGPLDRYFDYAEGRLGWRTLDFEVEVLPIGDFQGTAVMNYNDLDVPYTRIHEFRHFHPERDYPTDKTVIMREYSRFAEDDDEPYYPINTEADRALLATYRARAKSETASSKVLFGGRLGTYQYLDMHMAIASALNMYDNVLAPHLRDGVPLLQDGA

| SMILES | activity change, negative = inhibition |
| --- | --- |
| COc1ccc(C(=O)NCC(=O)N2CCN(C(=O)c3ccco3)CC2)cc1[N+](=O)[O-] | -15.6% (inactive) |
| CCOC(=O)c1c(C)nc2ccccc2c1C | -1.7% (inactive) |
| COc1cccc(C(=O)OCC(=O)NCc2ccc3c(c2)OCO3)c1OC | -0.378% (inactive) |
| Cn1cccc1C(=O)NC(=O)COC(=O)CC12CC3CC(CC(Br)(C3)C1)C2 | 4.1% (inactive) |
| CCOc1ccc(/C(CCC(=O)O)=N/NC(=O)c2cccc(S(=O)(=O)Nc3ccccc3OC)c2)cc1 | -6.3% (inactive) |
| COc1ccccc1NC(=O)C1CCN(S(=O)(=O)c2cccs2)CC1 | -1.77% (inactive) |
| CC(N)=Nc1ccc([N+](=O)[O-])cc1 | -0.037% (inactive) |
| Cc1nn(-c2ccccc2)c(Cl)c1C(=O)NCC1CCCO1 (stereo not drawn) | -0.88% (inactive) |
| CC1=Nc2ccccc2/C1=C\c1nc(-c2ccc(C(F)(F)F)cc2)oc1O | -9.96% (inactive) |
| CCOC(=O)/C(C#N)=C1\CC2CCC1(C)C2(C)C (stereo not drawn) | -1.94% (inactive) |
| Cc1c(C(=O)N2CCOCC2)sc(NC(=O)CCl)c1C#N | 0.121% (inactive) |
| O=C(Nc1nccs1)c1ccc(-c2ccc([N+](=O)[O-])cc2)o1 | 8.63% (inactive) |
| COC(=O)C1=CC(C(=O)c2cccs2)=NN(c2ccc(OC)cc2)C1C(=O)OC (stereo not drawn) | -9.84% (inactive) |
| O=C(O)c1ccccc1C(=O)OCCCCOC(=O)c1ccccc1C(=O)O | -7.41% (inactive) |
| COc1cccc2c(=O)cn[nH]c12 | -12.8% (inactive) |
| Cc1cc(C(=O)OCC(=O)Nc2c(Cl)cccc2Cl)c(C)o1 | -2.82% (inactive) |
| COc1ccc(-c2cc(=O)[nH]c3ccccc23)cc1 | -4.6% (inactive) |
| O=C(N=c1ccn(-c2nc3ccccc3nc2NS(=O)(=O)c2ccc(Cl)cc2)cc1)c1cccs1 | 21.6% (inactive) |
| COc1ccc2[nH]c(C)c(CCN(Cc3cccs3)C(=S)Nc3ccccc3OC)c2c1 | -8.12% (inactive) |
| COCCCn1c(=O)/c(=C\c2ccccc2OC(C)C)s/c1=C(/C#N)C(=O)Nc1ccc(C(=O)O)cc1 | 65.1% (inactive) |
| Cc1ccccc1OCCn1cc(C(=S)N2CCCC2)c2ccccc21 | -4.74% (inactive) |
| CCc1ccc(C(CC(=O)c2ccc(Cl)cc2)C(=O)O)cc1 (stereo not drawn) | -0.867% (inactive) |
| COc1ccccc1NS(=O)(=O)c1cc(N)ccc1N1CCCC1 | -3.52% (inactive) |
| N#Cc1c(-c2ccccc2)ccnc1Oc1ccccc1 | -3.15% (inactive) |
| COc1ccc(/C=C/C(=O)OCC(=O)NC2CCCCCC2)cc1OC | -0.651% (inactive) |
| O=C(NC(=S)Nn1cnnc1)c1ccccc1Cl | -13.4% (inactive) |
| O=c1[nH]c(=O)n(-c2ccc(F)cc2)c(O)c1/C=C1\C=Nc2ccccc21 | 14.2% (inactive) |
| COc1ccc2c(c1)c1nc3ccccc3nc1n2CC(=O)OC(C)C | -3.78% (inactive) |
